Results from PubChem BioAssay AID1851 (National Center for Advancing Translational Sciences (NCATS), 2009).
Values joined by “and” are separate entries in the source; they are usually repeats but may differ in a detail not shown here. Identical values can stand only once. The campaign covered roughly 16,000 compounds. About 2,600 (16%) were called active. Roughly 20% stayed inconclusive and do not appear here. The call rests on the fitted dose curve; in most records, active means well fitted curve in the direction sought with a large enough effect; inconclusive means small, poorly fitted or top-dose-only effect, or effect the other way; inactive means no such curve, though single readings can be large or run the other way. These entries were drawn from the full list. The source holds several records for some structures; these can differ, active in one and inactive in another.

What follows are molecules tested against Cytochrome P450 2D6 (Homo sapiens) (UniProt P10635) (assay: Cytochrome panel assay with activity outcomes). Conditions: recombinant CYP, pro-luciferin dealkylation, luminescence, p450-cyp2d6; series mostly up to 57.1 µM; activity, negative = inhibition: at the top concentration.
Cytochrome P450 2D6 (Homo sapiens), sequence (P10635 whole entry, looked up): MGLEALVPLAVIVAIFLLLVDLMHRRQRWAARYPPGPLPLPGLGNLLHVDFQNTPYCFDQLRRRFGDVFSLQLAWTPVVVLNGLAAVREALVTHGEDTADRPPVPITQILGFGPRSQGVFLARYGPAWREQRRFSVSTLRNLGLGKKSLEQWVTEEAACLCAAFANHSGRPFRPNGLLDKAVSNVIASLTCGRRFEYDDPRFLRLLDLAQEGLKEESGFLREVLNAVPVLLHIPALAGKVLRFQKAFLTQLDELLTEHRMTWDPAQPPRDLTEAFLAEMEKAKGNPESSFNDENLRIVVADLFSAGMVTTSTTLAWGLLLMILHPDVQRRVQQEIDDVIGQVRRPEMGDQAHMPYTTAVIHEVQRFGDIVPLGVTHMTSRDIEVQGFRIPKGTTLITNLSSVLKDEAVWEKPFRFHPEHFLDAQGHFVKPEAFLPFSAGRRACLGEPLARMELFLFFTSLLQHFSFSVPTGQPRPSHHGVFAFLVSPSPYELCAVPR
On the % scale 0 is the no-effect control and ±100 the full control effect.

activity, negative = inhibition, inactive:
Cc1cc(C)cc(C(=O)N(NC(=O)Nc2ccc(Cl)cc2)C(C)(C)C)c1 -12.7%
COc1ccc(-c2cc(CNC(C)=O)on2)cc1 21.2%
Cc1cc(NC(=O)CN2C(=O)NC(C)(c3ccc(OC(F)F)cc3)C2=O)no1 (stereo unspecified) -3.78%
CC1=C(C#N)C(NC(=O)C2CCCCC2)(C(F)(F)F)C(=O)N1 (stereo unspecified) 6.67%
CC(C)C(NC(=O)C1CCCCC1)C(=O)NCc1ccccn1 (stereo unspecified) 18.3%
CC(C)(C)n1nc2c(c1NC(=O)c1ccc(S(=O)(=O)N3CCCCC3)cc1)CS(=O)C2 (stereo unspecified) -11.7%
CC(C)(C)C(=O)N1CCC(O)(CS(=O)(=O)Cc2ccc(Cl)cc2)CC1 -2.72%
Nc1ccc(C(=O)NCC(=O)O)cc1 2.31% [at 25.6 µM]
COc1ccc(CCN2CC34C=CC(O3)C(C(=O)NCc3ccccc3)C4C2=O)cc1OC (stereo unspecified) 2.38%
O=C(O)CC[C@@H](C(=O)O)N1C(=O)c2ccccc2C1=O 6.68%
COc1cc(C)ccc1OCCCOc1ccccc1Cl 7.23%
COc1cc(OC)cc(C(=O)Nn2cc(C(=O)N3CCN(C)CC3)c3ccccc3c2=O)c1 -15.2%
CCNC(=O)c1c(NC(C)=O)sc2c1CCCC2 4.74%
CN(C)Cc1cc(O)c(O)c(CN(C)C)c1 1.36% [at 11.4 µM]
Cc1cc2cc(CNC(=O)CC(C)C)ccc2n1C -0.54%
CCNc1ncc2nc(-c3cccs3)c(=O)n(C)c2n1 6.42%
CCOC(=O)c1ccc(-c2ccc(CO)o2)cc1 -15%
COc1cc2c(cc1OC)C(c1ccc(N)cc1)=NNC(=O)C2 -7.94%
O=C(NCc1cccnc1)[C@@H]1[C@@H](C(=O)O)[C@H]2CC[C@@H]1O2 8.3% [at 11.4 µM]
COc1cccc2c1C(=O)c1c(O)c3c(c(O)c1C2=O)C[C@@](O)(C(=O)CO)C[C@H]3O[C@H]1C[C@@H](N)[C@H](O)[C@@H](C)O1.[W] 4.97% [at 11.4 µM]
Cc1sc(NC(=O)/C=C/c2ccc(C(C)C)cc2)c(C#N)c1C 3.12%
CN1CC[C@@]2(CCCN(C(=O)c3cccc(F)c3)C2)C1 -10.5%
CC(C)NC(=O)N1CC[C@@]2(CCCN(S(C)(=O)=O)C2)C1 -3.82%
O=C1Nc2cc(C(=O)N3CCOCC3)ccc2SC1N1CCOCC1 (stereo unspecified) 22.1%
CCCCOC1(c2ccccc2)OC(=O)c2ccccc21 (stereo unspecified) -1.34%
c1cc(NNc2cccc(-c3nn[nH]n3)c2)cc(-c2nn[nH]n2)c1 16.4% [at 11.4 µM]
CN[C@@H]1[C@H](O[C@H]2[C@@H](O[C@@H]3[C@@H](O)[C@@H](O)[C@@H](N=C(N)N)[C@@H](O)[C@@H]3N=C(N)N)O[C@@H](C)[C@]2(O)CO)O[C@H](CO)[C@@H](O)[C@@H]1O 6.76% [at 25.6 µM]
O=P(O)(O)O[C@@H]1O[C@H](CO)[C@@H](O)[C@H](O)[C@@H]1O 9.85% [at 11.4 µM]
CCCCCCCCn1cc(C(C)=O)c(=O)[nH]c1=O -17.1%
CC(C)(C)c1ccc(C(=O)Nc2ccc(NC(=O)c3ccco3)cc2)cc1 -9.98%
Cc1c(C(c2cccc([N+](=O)[O-])c2O)c2c(C)n(C)n(-c3ccccc3)c2=O)c(=O)n(-c2ccccc2)n1C 17%
CNc1oc(-c2cccs2)nc1C#N -4.23%
O=C(CSC1=NCCS1)N1CCN(c2ccc(Cl)cc2)CC1 -27.3%
Nc1cccc(OCc2nc(N)nc(N)c2-c2ccc(Cl)cc2)c1 -14.7% [at 11.4 µM]
CN(C(=S)Nc1ccccc1F)C1(c2ccccc2Cl)CCCCC1=O (stereo unspecified) -6.2%
COc1ccc(C2C(C#N)=C(N)OC3=C2C(=O)CC(C)(C)C3)c([N+](=O)[O-])c1OC (stereo unspecified) -0.502%
CC(C)CC(=O)N1CCC(N2CCN(c3ccccc3)CC2)CC1 -26.8%
Fc1ccc2nc(Nc3nc4c(s3)CCCC4)sc2c1 -30%
Cn1cnc([N+](=O)[O-])c1SCC(=O)O -1.18% [at 11.4 µM]
C(=Nc1cnc2ccccc2c1)c1ccc2ccccc2n1 1.16% [at 11.4 µM]
Nc1nc(N)nc(CCCc2nc(N)nc(N)n2)n1 19.1% [at 11.4 µM]
CCCCNC(=O)CN1C(=O)NC2(CCCc3ccccc32)C1=O (stereo unspecified) -12.9%
O=C1CCC[C@@H](C(C(=O)OCc2ccccc2)C(=O)OCc2ccccc2)C1 -12.9% [at 11.4 µM]
CC1CCN(C(=O)CN(C)S(=O)(=O)c2cccc3nsnc23)CC1 -2.18%
COc1cccc(-c2nc(CS(=O)(=O)CC(=O)NCCCOC(C)C)c(C)o2)c1 -7.29%
COC(=O)[C@@]1(Cc2ccc(F)cc2)[C@H]2c3cc(C(=O)N4CCCC4)n(Cc4ccccn4)c3C[C@H]2CN1C(=O)c1ccccc1 -14%
Cc1cc(OC(=O)c2cc(F)c(F)cc2Cl)nc(C)n1 0.508%
CCc1c(C(C)O)oc2ccc3c(C)cc(=O)oc3c12 (stereo unspecified) 9.69%
C=CCSc1nc2ccccc2n1C(=O)/C=C/c1cc(OC)c(OC)c(OC)c1 -18.1%
O=C(NNC(=O)C1CCCCC1)c1cnccn1 -1.43%
CCCCNC(=O)C1CC(=O)N(CCC(C)C)C1 (stereo unspecified) 0.785%
CCCCN1C(=O)C(NC(=O)C2CC2)(C(F)(F)F)C2=C1CC(C)(C)CC2=O (stereo unspecified) 8.85%
ON(CCc1ccccn1)Cc1ccccc1 -0.364% [at 11.4 µM]
CCNc1ncc2nc(C)c(=O)n(Cc3ccc(F)cc3)c2n1 -4.78%
CCOC(=O)CSc1n[nH]c(NC(=O)c2ccccc2)n1 -2.06%
Cn1c(/C=N/NC(=O)c2ccccc2Br)nc2ccccc21 -16.1%
COc1ccc(C(=O)NNC(=S)NC(=O)c2ccco2)cc1 23.2%
O=C(O)[C@H]1CCCN(CCC=C(c2ccccc2)c2ccccc2)C1 -4.61%
O=C(O)[C@@H](O)c1ccc(F)cc1 4.43% [at 11.4 µM]
NS(=O)(=O)c1cc(Cl)c(Cl)c(S(N)(=O)=O)c1 -1.87% [at 25.6 µM]
COC(=O)c1c(C)[nH]c(C)c1C(=O)c1ccccc1Cc1ccccc1 -2.67%
O=C(O)c1ccc(S(=O)(=O)N=Nc2c(O)[nH]c3ccccc23)cc1 17% [at 11.4 µM]
O=C1C[C@@H](O)[C@@H](O)[C@H]2[C@@H]3C(=O)N(Cc4ccc5c(c4)OCO5)C(=O)[C@@H]3CC[C@H]12 14% [at 11.4 µM] and -16.6% [at 11.4 µM]
O=c1cnc2cnc(Nc3ccccc3)nc2n1C[C@H]1CCCO1 -9.42%
O=C(NCCOC(=O)c1ccc(C(=O)OCCNC(=O)c2cccnc2)s1)c1cccnc1 -19.5%
COCC(=O)N1CCC2(CC1)CN(C(=O)Nc1cccc(F)c1)C2 0.536%
CC(C)(Oc1ccc(-c2cccc3ccccc23)cc1)C(=O)O 11.3% [at 11.4 µM]
COCn1c2ccccc2c2nnc(C(C)=O)nc21 -15.8% [at 11.4 µM] and -6.91% [at 11.4 µM]
Cc1noc(C)c1C(=O)N1CCC[C@@]2(CCN(Cc3nccs3)C2)C1 -11%
CCn1c(C)[n+](CCCS(=O)(=O)[O-])c2cc(Cl)c(Cl)cc21 2.13%
NCCNC(=S)S -18.7% [at 11.4 µM]
COCCn1c(=O)c(-c2cccc(C#N)c2)nc2cnc(N3CCNCC3)nc21 -6.32%
Cc1ccc(S(=O)(=O)N/N=C/c2cccn2-c2ccc(Cl)cc2)cc1 3.13%
N[C@@H](Cc1[nH]nc2ccccc12)C(=O)O 3.39% [at 11.4 µM]
CS(=O)(=O)N1CC(C(=O)NC2CC2)Oc2ccc(Cl)cc21 (stereo unspecified) -34.3%
COc1ccc(-c2nc3cnc(OC)nc3n(CCc3ccccc3)c2=O)cc1 2.49%
O=C1C2CCC(C(O)C2)N1Cc1ccccc1 (stereo unspecified) -23.9%
CCOc1cc(/C=N/NC(=O)CNc2cccc(C)c2)ccc1OC(=O)c1ccccc1 -19.5%
NCCCCCCNS(=O)(=O)c1cccc2ccccc12 3.26%

AC50, inactive:
C=CCSc1ncccc1C(=O)NCc1ccc(C)cc1
CC(C)OC(=O)C(C)(C)Oc1ccc(C(=O)c2ccc(Cl)cc2)cc1

AC50, inactive and 50.1 nM (active):
CSC(=N)N

AC50, inactive and 3.98 µM (active):
CCSC(=N)N

AC50, active:
O=S(=O)(c1ccccc1)N1CCC2(CCCN(c3ncccn3)C2)CC1 12.6 µM
Nc1ccccc1Nc1ccccc1 22.4 µM
Cc1cccc(CNc2ncncc2-c2ccccc2C)c1 3.98 µM
NC1=NC2(CCCCCC2)n2c(nc3ccccc32)N1 12.6 µM
CCN(CCCc1ccccc1)CCCc1ccccc1 1 µM
Cc1ccc2c(c1)N(CCC(=O)NCc1ccc3c(c1)OCO3)C(=O)CO2 14.1 µM
CCNc1ncc2nc(-c3ccccc3)c(=O)n(CCC#N)c2n1 0.501 µM
O=C(c1c(O)c2ccc(Cl)cc2[nH]c1=O)C1CC1 0.1 µM
CC(=O)NCCNc1ncnc2ccc(-c3ccccc3C(F)(F)F)cc12 20 µM
O=C(CCCCCn1c(=O)[nH]c2ccsc2c1=O)NCc1ccc2c(c1)OCO2 17.8 µM
COc1ccc(-c2cc(=O)c3c(O)cc(O)cc3o2)cc1 12.6 µM
CC[N+](CC)(CC)CCOc1ccc(/C=C\c2ccccc2)cc1 7.94 µM
Cc1ccc(C)c(NC(=S)N(CCc2nc3cc(C)c(C)cc3[nH]2)Cc2cccnc2)c1 1 µM
